Data: PubChem BioAssay (NCI)
Compounds without any hit were thinned out: in the full panel of roughly 83,000, 20% have a hit.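 Activity criterion: percent growth below 10, measured after cells in 96-well plates were exposed to a single compound concentration for 48 hours.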 Activity calls are given as the source filed them.

test system: T-47D breast; experiment: NCI-60 one-dose screen, 48 h (100 = growth as untreated, 0 = no growth, -100 = all killed); settings: 10 µM unless noted
Procedure: Growth inhibition of the T-47D human tumor cell line is measured as a screen for anti-cancer activity. Cells are grown in 96 well plates and exposed to the test compound for 48 hours. Compounds are tested at a single concentration, which is 10^-5 M for most compounds. The reported endpoint is percent growth (GI% or GIPRCNT), where numbers from 0 - 100% represent growth inhibition, and numbers from -100% - 0 represent cell death. For example, a value of 40 represents 60% growth inhibition. A value of 0 means no net growth occurred over the course of the experiment. A value of -40 indicates 40% of cells at the beginning of the experiment died by the end of the experiment. A value of -100 means all cells are dead at the end of the experiment.
NCI-60 Human Tumor Cell Lines Screen was performed using the standard one-dose NCI protocol, which is described in more detail at https://dtp.cancer.gov/discovery_development/nci-60/default.htm.
Compounds with GIPRCNT values below 10 were considered active. Activity score was based on GIPRCNT using the following formula: […]
Score is 0 for GIPRCNT values of 100 or above, 50 for GIPRCNT values of 0, and 100 for GIPRCNT values of -100.

**Q.** For `O=C(CN1C(=O)CSC1=O)Nc1ccc(C(=O)/C=C/c2cc3ccccc3nc2Cl)cc1`, which growth is on record?
**A.** 58.7% (inactive)

**Q.** With `N#Cc1c(NC(=O)c2ccccc2C(F)(F)F)sc2c1CCC(=O)C2` as the compound, how does the growth read?
**A.** 1.79% (active)

**Q.** With `CC1CCc2c(sc3nc(SCC(=O)N/N=C/c4cccc(O)c4O)n(-c4ccccc4)c(=O)c23)C1` (stereo not given) as the compound, how does the growth read?
**A.** 74.5% (inactive)

**Q.** `CCNCc1c(-c2cccc(OC(F)(F)F)c2)[nH]c2ccc(N3CCCC3)cc2c1=O` was tested. Which growth did it give?
**A.** 28.9% (inactive)

**Q.** Which growth does the source give for `NCCN1CCN(c2nc(-c3ccccc3)nc3nc(-c4ccccc4)oc23)CC1` here?
**A.** -16.2% (active)

**Q.** `Oc1ccc(CSc2nnc(-c3ccccc3)o2)c2cccnc12` was tested. Which growth did it give?
**A.** 4.16% (active)

**Q.** How did the growth turn out when `CCCCCCCCNC(=O)c1ccc(Cn2c(CCCC)nc3c(N)nc4ccccc4c32)cc1` was run?
**A.** -38.2% (active)

**Q.** With `C=CCn1c(SCC(=O)Nc2cccc(C(=O)/C=C/c3ccc(Cl)cc3)c2)nc2ccccc2c1=O` as the compound, how does the growth read?
**A.** 78.6% (inactive)

**Q.** For `Cc1csc(Nc2cccc(Nc3nc(C)cs3)c2)n1`, which growth is on record?
**A.** 36.1% (inactive)

**Q.** Which growth does the source give for `C[C@@H]1C[C@H]2C(=O)OCC(NC(=O)[C@H](Cc3cc(F)cc(F)c3)NC(=O)Nc3ccc(Cl)cc3F)C(=O)N3CCC[C@H]3C(=O)N3CCCC[C@H]3C(=O)N[C@@H](C)C(=O)N2C1` (stereo not given in full) here?
**A.** 28.8% (inactive)

**Q.** With `O=S(=O)(Nc1cc(Cl)cc(Cl)c1)c1ccc(-c2cnc(C3CC3)o2)cc1` as the compound, how does the growth read?
**A.** 41.7% (inactive)

**Q.** `COCCOc1ccc(-c2csc(NC(=O)CN3CCN(CCO)CC3)n2)cc1NS(=O)(=O)c1cccc2c(N(C)C)cccc12` was tested. Which growth did it give?
**A.** 84.5% (inactive)

**Q.** Which growth does the source give for `O=S(=O)(NC1CC2CCC1C2)c1ccc2c(c1)C(=NO)c1cc(S(=O)(=O)NC3CC4CCC3C4)ccc1-2` (stereo not given) here?
**A.** -0.508% (active)

**Q.** For `CSc1nccc(-c2c(-c3ccc(F)c(OCc4ccc(F)cc4)c3)nc3sccn23)n1`, which growth is on record?
**A.** 65.9% (inactive)

**Q.** How did the growth turn out when `COc1ccc(Oc2ccc(C3CC(c4cc(OC)c(OC)c(OC)c4)=NN3C(C)=O)cc2)cc1` (stereo not given) was run?
**A.** 9.08% (active)

**Q.** With `CCN(CC)CCCC(C)NCC(=O)NC(c1ccc2c(c1)OCO2)c1cc(Cl)c2cccnc2c1O` (stereo not given) as the compound, how does the growth read?
**A.** 40.1% (inactive)

**Q.** `NNC(=O)c1sc2nc(-c3cnccn3)cc(-c3cccs3)c2c1N` was tested. Which growth did it give?
**A.** 86.4% (inactive)

**Q.** With `CC1(C)CC[C@]2(C(=O)O)CC[C@]3(C)C(=CCC4[C@@]5(C)C[C@@H](O)[C@@H]6OC(c7cccc([N+](=O)[O-])c7)OC[C@@]6(C)C5CC[C@]43C)C2C1` (stereo not given in full) as the compound, how does the growth read?
**A.** 93.1% (inactive)

**Q.** How did the growth turn out when `CCOC(=O)C1=C(C)N=C2Sc3ccccc3N2C1c1ccccc1` (stereo not given) was run?
**A.** 76.6% (inactive)

**Q.** With `O=C(Nc1cc(Cl)cc(Cl)c1)Nc1ccc2oc(=O)ccc2c1` as the compound, how does the growth read?
**A.** 3.54% (active)

**Q.** For `C#C[C@]1(O)CC[C@H]2[C@@H]3CC=C4c5sc(Nc6cccc(Cl)n6)nc5CC[C@]4(C)[C@H]3CC[C@@]21C`, which growth is on record?
**A.** 25.8% (inactive)

**Q.** How did the growth turn out when `COc1ccc(-c2nc3cc(Cl)c(Cl)cc3n2CC(=O)N=Nc2c(O)[nH]c3ccc(Cl)cc23)cc1` was run?
**A.** -14.4% (active)

**Q.** Which growth does the source give for `CC1(C)CC[C@]2(C(=O)N3CCCNCC3)CC[C@]3(C)C(=CC[C@@H]4[C@@]5(C)CCC(=O)C(C)(C)[C@@H]5CC[C@]43C)[C@H]2C1` here?
**A.** 100% (inactive)

**Q.** For `COc1ccc(N)cc1C(=O)Nc1cccc(-c2cc(=O)c3c(OC)c(OC)c(OC)cc3o2)c1`, which growth is on record?
**A.** 41.7% (inactive)

**Q.** With `COc1ccc(-c2cc(-c3ccc(Cl)cc3)nc3nc(N)nn23)cc1` as the compound, how does the growth read?
**A.** 91.4% (inactive)

**Q.** Which growth does the source give for `CCOC(=O)c1c(NC(=O)c2ccc(F)cc2F)sc2c1CCC(=O)C2` here?
**A.** 81.4% (inactive)

**Q.** With `COC(=O)Nc1ccc(-c2nc(-c3cccc(O)c3)c(-c3ccnc(Br)c3)[nH]2)cc1` as the compound, how does the growth read?
**A.** 34.7% (inactive)

**Q.** Which growth does the source give for `CC(=O)c1sc(Nc2cccc(Nc3nc(C)c(C)s3)c2)nc1C` here?
**A.** 13.3% (inactive)

**Q.** `Cc1ccccc1/C=C/c1nn2c(-c3ccoc3C)nnc2s1` was tested. Which growth did it give?
**A.** 90.5% (inactive)

**Q.** Which growth does the source give for `CC1(COc2ccc3ncc(C#Cc4cncc(C(=O)Nc5cc(C(C)(C)C)on5)c4)n3n2)COC1` here?
**A.** 32.5% (inactive)

**Q.** Which growth does the source give for `CS(=O)(=O)c1ccc(-c2nn(-c3ccccc3)cc2/C=N/NC(=O)c2ccncc2)cc1` here?
**A.** 90.8% (inactive)

**Q.** Which growth does the source give for `CCCCCc1ccc(S(=O)(=O)N(C(C)=O)c2cccc(-c3csc(N(CCN4CCN(C)CC4)C(C)=O)n3)c2)cc1` here?
**A.** 50.4% (inactive)

**Q.** For `COc1ccc(-c2nnc(SCc3ccc(O)c4ncccc34)o2)cc1`, which growth is on record?
**A.** 27% (inactive)

**Q.** With `Cc1cccc(NC(c2cc3cccc4ccc5cccc2c5c43)c2nnnn2C(C)(C)C)c1C` (stereo not given) as the compound, how does the growth read?
**A.** 68.4% (inactive)

**Q.** For `COc1ccc([C@H]2[C@H](O)C(=O)N2c2cc(OC)c(OC)c(OC)c2)cc1`, which growth is on record?
**A.** 70.2% (inactive)

**Q.** `CNC(=O)c1cc(Oc2ccc3nc(NC(=O)c4cc(C)cc(C)c4)sc3c2)ccn1` was tested. Which growth did it give?
**A.** 80.1% (inactive)

**Q.** With `CC1CCN(S(=O)(=O)c2ncsc2-c2ccccc2)CC1` as the compound, how does the growth read?
**A.** 90.7% (inactive)

**Q.** Which growth does the source give for `CS(=O)(=O)c1ccc2c(c1)c1c(n2S(=O)(=O)c2ccc(Cl)cc2)CCCC1` here?
**A.** 23% (inactive)

**Q.** Which growth does the source give for `CC(C)(C)CC(C)(C)n1nnnc1C(Nc1ccccc1)c1cc2cccc3ccc4cccc1c4c32` (stereo not given) here?
**A.** 55.7% (inactive)

**Q.** Which growth does the source give for `COc1ccc([C@@H]2[C@@H](O)C(=O)N2c2cc(OC)c(OC)c(OC)c2)cc1` here?
**A.** 67.1% (inactive)
